Bioassay records deposited in PubChem BioAssay by several laboratories.
The list is not random: actives were taken first. Their share in the collection is about 3.7%.
GPR7 antag: blocks human GPR7 receptor signaling; inhibition, % at 4.4 µM; GPR7-expressing cells, fluorescence antagonist assay; actives 1.1% (n = 290,000); P48145; in the data active means inhibition above about 16%, passing the limit was not always enough;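 further: cells stimulated with the agonist NPW; 0% = agonist with vehicle and 100% = vehicle without agonist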
TMEM16A act: activates or potentiates the mouse TMEM16A chloride channel. Q8BHY3. HEK293 TMEM16A/YFP-H148Q/I152L, iodide quench fluorescence; hits give low values. B-score at 10 µM. actives 0.3% (n = 340,000);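 active means fluorescence-ratio B-score plate-corrected deviation score at least 3 library SD below zero, with starting fluorescence score within 5 deviations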;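 further: channel opened by trigger with iodide after compound preincubation; score built on the fluorescence ratio of max minus min over baseline; more negative score means more quench and so TMEM16A activation or potentiation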
TMEM16A inh: blocks the mouse calcium-activated chloride channel TMEM16A; Q8BHY3; HEK293 TMEM16A/YFP iodide influx fluorescence, ionomycin; normalized B-score (activity score, 25-100; higher = stronger inhibition) at 10 µM; actives 1.2% (n = 310,000);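 active means ratio plate-corrected score three or more library SD toward inhibition, starting fluorescence score within five deviations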;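 further: score derived from kinetic fluorescence span divided by baseline fluorescence per well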
CHT PAM: allosteric activators of human choline transporter CHT; CHT-expressing cells, membrane potential dye, choline EC20; hits give high values; LV-AA mutant CHT in HEK293 cells; B-score at 10 µM; actives 0.49% (n = 310,000);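 active means initial fluorescence not abnormally high and integrated response B-score, plate-corrected, over 3 SD above library mean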
Target sequence (Q9GZV3 whole entry, looked up): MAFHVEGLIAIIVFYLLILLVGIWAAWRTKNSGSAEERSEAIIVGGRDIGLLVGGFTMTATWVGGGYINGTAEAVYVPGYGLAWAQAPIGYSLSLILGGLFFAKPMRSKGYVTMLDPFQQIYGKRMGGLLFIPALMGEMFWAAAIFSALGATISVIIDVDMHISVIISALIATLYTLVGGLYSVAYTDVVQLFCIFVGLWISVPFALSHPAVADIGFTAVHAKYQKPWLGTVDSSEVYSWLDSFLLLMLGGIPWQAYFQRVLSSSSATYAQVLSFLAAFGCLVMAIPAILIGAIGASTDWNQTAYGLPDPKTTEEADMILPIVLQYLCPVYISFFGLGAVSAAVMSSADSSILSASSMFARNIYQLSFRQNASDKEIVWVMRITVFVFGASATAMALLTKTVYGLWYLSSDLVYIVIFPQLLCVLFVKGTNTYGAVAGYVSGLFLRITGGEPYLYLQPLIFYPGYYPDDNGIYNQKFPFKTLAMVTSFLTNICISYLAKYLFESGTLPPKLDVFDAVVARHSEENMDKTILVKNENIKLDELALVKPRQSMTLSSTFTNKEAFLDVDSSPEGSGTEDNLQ
Kir21 inh: Kir2.1 (mouse) channel inhibition | HEK293-Kir2.1, FluxOR thallium flux fluorescence; hits give low values | P35561 | actives 0.85% (n = 310,000) | B-score at 10 µM;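 active means fluorescence ratio B-score at or below minus 3 SD of library scores, with starting-brightness B-score within 2 SD, cut at about -4.2 in these data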;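 further: channel flux triggered by added potassium and thallium sulfate stimulus; B-score of peak minus minimum fluorescence over baseline after thallium stimulus; more negative B-score means stronger Kir2.1 block with less thallium influx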
CHT inh: inhibits the human high affinity choline transporter; CHT-expressing cells, membrane potential dye, choline response; hits give low values; B-score at 10 µM; actives 0.86% (n = 310,000);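 active means B-score over 3 SD under the library average, and starting fluorescence ratio not unusually high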;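 further: choline stimulus applied at its EC90 after an EC20 pre-addition; B-score computed on integrated fluorescence ratio after choline addition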
GPR7 antag cf: human GPR7 antagonism, confirmation assay; AID 1952; shares compounds with GPR7 antag; inhibition, % at 4.4 µM; actives 52% (n = 2,400); GPR7-expressing cells, calcium fluorescence antagonist mode; in the data active means inhibition above about 24%;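 further: stimulated with the GPR7 agonist NPW; 0% = agonist plus vehicle and 100% = vehicle alone without agonist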
MCHR1 antagonist: MCHR1 (human) antagonism in GPR7 counter-screen; MCHR1-expressing cells, fluorescence antagonist assay; actives 62% (n = 2,400); inhibition, % at 4.4 µM; AID 2148; shares compounds with GPR7 antag; in the data active means inhibition above about 22%;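 further: 0% = vehicle with agonist and 100% = vehicle without agonist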
CHT block conf: confirmation of human choline transporter CHT inhibitors. actives 70% (n = 2,400). CHT-expressing cells, choline membrane potential dye; LV-to-AA substituted CHT, HEK293 cells. shares compounds with CHT inh. CHT activity remaining % of control (hits give low values), % at 10 µM;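 active means choline transporter activity left, mean of duplicates at 10 µM, below buffer-only control mean minus 3 SD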;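 further: depolarization triggered by choline at its EC90 following an EC20 pre-addition; 0% = hemicholinium-3 full block and 100% = buffer-only control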
HEK293 CHT ctr: counter-screen for CHT inhibitors: effect in parental HEK293 cells | shares compounds with CHT inh | membrane potential dye, choline response; active = decrease or increase beyond buffer ±3SD | membrane potential ratio readout (active if shifted either direction beyond buffer ±3SD; no single direction) at 10 µM | actives 4% (n = 2,400);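 further: parental cells lack the transporter so any hit is non-specific; ratio is peak minus trough fluorescence over baseline after EC90 choline challenge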
CHT act confirm: confirmation of human choline transporter (CHT) activators | CHT-expressing cells, membrane potential dye fluorescence (FDSS); % of choline EC20–EC90 response window; HEK293 expressing CHT LV-AA mutant; choline added at its EC20 | activation, % at 10 µM | actives 91% (n = 2,500) | shares compounds with CHT PAM;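 active means primary screen active, with duplicate mean activation above negative control mean plus 3 SD, cut at about 11% in these data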
HEK293 MP dye: activity in parental HEK293 cells lacking CHT | membrane potential dye fluorescence (FDSS); measured after EC20 choline addition | actives 62% (n = 2,500) | ratio readout change at 10 µM, hits read low | shares compounds with CHT PAM;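 active means duplicate-averaged ratio beyond 3 SD from buffer wells, up or down, though filed actives are nearly all decreases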
Numbers without * were called inactive; i = inactive; x = no result shown.

SMILES	GPR7 antag	TMEM16A act	TMEM16A inh	CHT PAM	Kir21 inh	CHT inh	GPR7 antag cf	MCHR1 antagonist	others
CC1CCCCC12C(=O)NC(=O)NC2=O (configuration not stated)	x	i	x	x	x	x	x	x
COc1ccc(C2NCc3ccc4c(c3-n3cccc32)OCO4)cc1O (configuration not stated)	50*	x	i	11*	-0.13	i	53*	37*	CHT act confirm=16*;HEK293 MP dye=i
C[C@]12CCC3[C@@H](CCC4=CC(=O)CC[C@@]43C=O)C1CCC2=O (some centres not stated)	28*	i	i	i	-0.76	i	-9	7
OC(c1cccc(Cl)c1)(c1cccc(Cl)c1)C1CN2CCC1CC2 (configuration not stated)	34*	i	i	i	-4.7*	i	44*	51*
Cc1nonc1-c1nc(-c2nonc2N)n[nH]1	32*	i	i	i	-0.85	i	13	4
O=C(Nc1cccc(C(F)(F)F)c1)OC1CN2CCC1CC2 (configuration not stated)	5	i	i	i	-1.6	i	x	x
CC(=O)O[C@]1(C)C(=O)OC/C2=C/CN(C)CCC(OC(=O)[C@@](O)(C(C)O)C[C@H]1C)C2=O (some centres not stated)	6	i	i	i	2.9	i	x	x
OCCOCCO	x	i	i	i	x	i	x	x
COc1ccccc1NP1(=O)OCC(C)([N+](=O)[O-])CO1 (configuration not stated)	x	i	x	x	x	x	x	x
CCC(C)/C=C(C)/C=C/C1=CC2=C(Cl)C(=O)C(C)(OC(C)=O)C(=O)C2=CO1 (configuration not stated)	-11	i	100*	i	0.64	-8.4*	x	x	CHT block conf=24%*;HEK293 CHT ctr=i
O=C(COc1ccc(Cl)cc1)N1CCN(Cc2ccc([N+](=O)[O-])cc2)CC1	30*	i	i	i	0.58	-5.1*	28*	46*	CHT block conf=i;HEK293 CHT ctr=i
COCCOC(=O)c1c(N)n(Cc2ccc(OC)cc2)c2nc3ccccc3nc12	30*	i	i	i	1.2	i	21	19
Nc1ccccc1-[n+]1c(-c2ccccc2)cc(-c2ccccc2)cc1-c1ccccc1	84*	-9*	i	i	-5.8*	i	76*	66*
O=C1CC(N2CC=C(c3ccccc3)CC2)C(=O)N1c1ccc(F)cc1 (configuration not stated)	24*	i	i	i	0.11	i	5	8
CCN(CC)c1ccc(/C=N/c2sc3c(c2C#N)C2CCN3CC2)c(O)c1	6	i	i	i	x	i	x	x
CN1CC=C(/C=C/c2ccc(-c3ccccc3)cc2)CC1	51*	x	i	i	1.4	i	63*	51*
CC1CC2(C)C(=CC1=O)CCC1C3CCC(C)(O)C3(C)CC3OC312 (configuration not stated)	x	i	x	x	x	x	x	x
COc1ccc(-c2cc(-c3ccccc3)[n+](C)c(-c3ccccc3)c2)cc1	33*	i	i	i	-2.5	i	42*	38*	CHT act confirm=35*;HEK293 MP dye=i
c1cc2n(c1)-c1c(ccc3c1OCO3)CNC2c1ccc2c(c1)OCO2 (configuration not stated)	25*	i	i	i	-3.1	i	49*	30*
Cc1ccc2c(c1)[C@@H]1CN(C)CC[C@@H]1N2C(=O)Nc1cccc(C(F)(F)F)c1	-1	i	i	i	-2	-7.2*	x	x	CHT block conf=26%*;HEK293 CHT ctr=i
c1csc(CN2CCNCC2)c1	-12	i	i	i	-1	i	x	x
COc1ccc(-[n+]2c(-c3ccccc3)cc(-c3ccc(C)cc3)cc2-c2ccccc2)cc1	72*	i	100*	i	-13*	i	70*	65*
Nc1ccc(-c2ccccc2)cc1	x	i	x	x	x	x	x	x
Brc1ccc2[nH]cc(C=NN3CCCCCC3)c2c1	x	i	x	x	x	x	x	x
O=C1NC(=O)C2(CCCc3ccc(N(CCCl)CCCl)cc32)N1 (configuration not stated)	x	i	x	x	x	x	x	x
Cc1ccc2c(c1)C1CN(C)CCC1N2C(=O)Nc1cccc(C(F)(F)F)c1 (configuration not stated)	13	i	i	i	-0.87	-5.4*	x	x	CHT block conf=23%*;HEK293 CHT ctr=i
COCCn1c(O)c(/C=N/NC(=O)CSC(=S)N2CCCC2)c(=O)[nH]c1=S	x	i	x	x	x	x	x	x
C=CCOC(=O)C1C(C(=O)O)C2(Cl)C(Cl)=C(Cl)C1(Cl)C2(Cl)Cl (configuration not stated)	x	i	x	x	x	x	x	x
COc1cc(O)c(C(=O)O)c(-c2cc(O)c(O)cc2C)c1	x	i	i	i	-0.01	i	x	x
COc1cc2c(cc1OC)C13CCN4C=C5CCOC6CC(=O)N2C1C6C5CC43 (configuration not stated)	x	i	x	x	x	x	x	x
